For test [1], the target named is Albumin (Bos taurus) (UniProt P02769). The experiment in a line: compounds binding labelled BSA control protein – biochemical, small-molecule microarray, Alexa647 label, 635/667 nm fluorescence, artefact control for SMM control protein annotation, profiling panel (AID 1118).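 Further: score merges 667 nm emission intensity and signal-to-noise per printed compound spot.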 The settings on record: BSA-A647 binding, fluorescence 635 nm, higher = more signal.
Test [2] in a line: probe aXIP binding to arrayed compounds – biochemical, NeuroSMM set, 635/667 nm fluorescence, primary screen (AID 1119).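 Further: probe is the protein aXip251-270 applied at 1 µg/mL to compound-printed slides; binding of probe to printed compounds measured as 667 nm fluorescence plus signal to noise.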 The settings on record: small-molecule microarray, higher = more signal, called active from +8 up or from −8 down.
The nature of test [3]: probe aNOTCH3 binding on compound microarray – biochemical, small-molecule microarray, 635/667 nm fluorescence, primary screen (AID 1120).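 Further: probe is a biotin-tagged antibody raised against NOTCH3 rather than NOTCH3 protein; score merges spot fluorescence near 667 nm with spot signal to noise.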 The following applies: higher = more signal.
The nature of test [4]: probe aNOTCH2 binding on compound microarray – biochemical, small-molecule microarray, 635/667 nm fluorescence, primary screen (AID 1121).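 Further: score merges feature fluorescence read at 667 nm with its signal to noise.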 The settings on record: higher = more signal.
Test [5] addresses Carbonic anhydrase 2 (Homo sapiens) (UniProt P00918). The experiment in a line: compounds binding carbonic anhydrase 2 – biochemical, small-molecule microarray, Alexa647-labelled CAII, profiling panel (AID 1122). The settings on record: CAII-A647 binding fluorescence, higher = more signal.
Test [6] is described as follows: COS7 lysate on small-molecule microarray, probe aHis, 635 nm (AID 1123).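 Further: z-score combines 667nm fluorescence intensity with signal-to-noise per printed compound spot.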 The settings on record: COS7 cell lysate, fluorescence, higher = more signal.
A short description of test [7]: probe aLAP1 signal on lysate-treated microarray – cell lysate, small-molecule microarray, COS7 lysate, primary screen (AID 1124).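 Further: lysate comes from COS7 cells expressing LAP1 and is applied at 0.3 µg/mL; score merges spot fluorescence near 667 nm with signal-to-noise over triplicate slides.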 The settings on record: probe aLAP1, fluorescence, higher = more signal.
The subject of test [8] is Sam68 (KHDRBS1). The experiment in a line: compounds binding KHDRBS1 protein – biochemical, small-molecule microarray, 635 nm fluorescence, primary screen (AID 1125).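 Further: score merges 667 nm channel intensity with signal to noise over triplicate slides.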 The following applies: higher = more signal.
In test [9] the test system is Chordin-like protein 2 (CHRDL2). The experiment in a line: compounds binding chordin-like 2 – biochemical, small-molecule microarray, 635 nm fluorescence, primary screen (AID 1126).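 Further: printed compound slides probed with Chrdl2 protein at 4 µg/mL for 1 h at 4 C; score merges 667 nm emission intensity with signal to noise over three replicate slides.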 The settings on record: fluorescence 635 nm, higher = more signal.
Test [10] addresses Concanavalin-A (Canavalia ensiformis) (UniProt P02866). As to the kind of experiment: compounds binding concanavalin A lectin – biochemical, small-molecule microarray, Alexa647 label, 635 nm, artefact control for SMM control protein annotation, primary screen (AID 1127).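 Further: z combines 667 nm emission intensity with signal-to-noise across three replicate slides.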 The settings on record: ConA-A647 binding fluorescence, higher = more signal.
Test [11] is described as follows: compounds binding Alexa647 anti-His antibody – biochemical, small-molecule microarray, 635 nm fluorescence, artefact control for SMM control protein annotation, primary screen (AID 1128).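 Further: score merges feature fluorescence with signal-to-noise for each printed compound spot.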 The following applies: higher = more signal.
Test [12] relates to Human papillomavirus type 1a E7 protein (residues 1-88). The experiment in a line: HPV1a E7 small-molecule binders, primary screen, biochemical, small-molecule microarray, residues 1-88, 635 nm (AID 1129). The following applies: small-molecule microarray binding, fluorescence 635 nm; higher = more signal.
In test [13] the target is Focal adhesion kinase 1 (Homo sapiens) (UniProt Q05397). As to the kind of experiment: PTK2 protein binding on printed compound slides – biochemical, small-molecule microarray, 635/667 nm fluorescence, BSA, DTT, primary screen (AID 1130).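 Further: composite of spot emission at 667 nm and signal to noise over triplicate slides.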 The following applies: 635 nm fluorescence, higher = more signal.
In test [14] the test system is Fibrinogen (Alexa647-labelled). As to the kind of experiment: Alexa647-fibrinogen binding to printed small molecules – biochemical, small-molecule microarray, 635/667 nm fluorescence, artefact control for SMM control-protein annotation, profiling panel (AID 1131).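 Further: z-score merges 667 nm fluorescence with per-spot signal-to-noise over triplicate slides.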 The following applies: fibrinogen-A647 binding fluorescence, higher = more signal.
Test [15] has as its target Follistatin (Homo sapiens) (UniProt P19883). As to the kind of experiment: FST protein binding to printed compounds – biochemical, small-molecule microarray, 635/667 nm fluorescence, primary screen (AID 1132). The following applies: 635 nm fluorescence, higher = more signal.
Test [16] addresses Fibroblast growth factor 2 (Homo sapiens) (UniProt P09038). As to the kind of experiment: basic fibroblast growth factor binding to printed compounds – biochemical, small-molecule microarray, 635/667 nm fluorescence, primary screen (AID 1133). The following applies: FGF2, fluorescence 635/667, higher = more signal.
Test [17] in a line: JC-1 mitochondrial potential readout, lung cancer cells – cell-based, A549, JC-1 fluorescence, basal, 24 h, 100 nL, profiling panel (AID 1138).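 Further: A549 lung adenocarcinoma cells under basal conditions with no added stimulus; test concentration not given here.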 The following applies: higher = more signal.
In test [18] the test system is Lefty1. As to the kind of experiment: Lefty1 protein binding to printed compounds – biochemical, small-molecule microarray, 635/667 nm fluorescence, primary screen (AID 1139). The following applies: fluorescence 635/667, higher = more signal.
Test [19] deals with wheat germ agglutinin (Triticum aestivum), Alexa647-labelled. As to the kind of experiment: Alexa647-WGA lectin binding to printed small molecules – biochemical, small-molecule microarray, 635/667 nm fluorescence, artefact control for SMM control-protein annotation, profiling panel (AID 1140).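 Further: score merges 667 nm feature emission with signal to noise over triplicate slides.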 The settings on record: WGA-A647 binding, 635 nm fluorescence, higher = more signal.
In test [20] the target is Luciferin 4-monooxygenase (Photinus pyralis) (UniProt P08659). The experiment in a line: inhibition of purified Photinus pyralis luciferase – biochemical, luminescence, purified enzyme, 2006 set, primary screen (AID 1141).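 Further: cell-free assay with purified firefly luciferase at 100 ng per well in PBS; test concentration not given here.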 The following applies: purified firefly luciferase, SteadyGlo luminescence, 30 min; higher = more signal, called active from +8 up or from −8 down.

The source made the active and inactive calls.

Luciferin 4-monooxygenase (Photinus pyralis), sequence (P08659 whole entry, looked up): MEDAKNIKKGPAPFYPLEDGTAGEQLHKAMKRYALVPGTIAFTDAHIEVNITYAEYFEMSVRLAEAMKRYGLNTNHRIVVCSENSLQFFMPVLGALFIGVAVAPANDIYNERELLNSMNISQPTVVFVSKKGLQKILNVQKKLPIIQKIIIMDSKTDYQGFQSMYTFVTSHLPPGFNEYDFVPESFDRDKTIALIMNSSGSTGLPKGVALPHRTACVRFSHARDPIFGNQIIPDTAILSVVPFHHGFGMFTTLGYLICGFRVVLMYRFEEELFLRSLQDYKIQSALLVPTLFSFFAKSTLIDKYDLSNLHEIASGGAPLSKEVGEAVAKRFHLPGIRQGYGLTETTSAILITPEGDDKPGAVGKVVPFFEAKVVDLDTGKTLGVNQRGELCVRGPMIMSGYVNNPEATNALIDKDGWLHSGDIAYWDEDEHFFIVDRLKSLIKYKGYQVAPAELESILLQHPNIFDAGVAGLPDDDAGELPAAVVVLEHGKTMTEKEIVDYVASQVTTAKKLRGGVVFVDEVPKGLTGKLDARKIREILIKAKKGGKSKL
Focal adhesion kinase 1 (Homo sapiens), sequence (Q05397 whole entry, looked up): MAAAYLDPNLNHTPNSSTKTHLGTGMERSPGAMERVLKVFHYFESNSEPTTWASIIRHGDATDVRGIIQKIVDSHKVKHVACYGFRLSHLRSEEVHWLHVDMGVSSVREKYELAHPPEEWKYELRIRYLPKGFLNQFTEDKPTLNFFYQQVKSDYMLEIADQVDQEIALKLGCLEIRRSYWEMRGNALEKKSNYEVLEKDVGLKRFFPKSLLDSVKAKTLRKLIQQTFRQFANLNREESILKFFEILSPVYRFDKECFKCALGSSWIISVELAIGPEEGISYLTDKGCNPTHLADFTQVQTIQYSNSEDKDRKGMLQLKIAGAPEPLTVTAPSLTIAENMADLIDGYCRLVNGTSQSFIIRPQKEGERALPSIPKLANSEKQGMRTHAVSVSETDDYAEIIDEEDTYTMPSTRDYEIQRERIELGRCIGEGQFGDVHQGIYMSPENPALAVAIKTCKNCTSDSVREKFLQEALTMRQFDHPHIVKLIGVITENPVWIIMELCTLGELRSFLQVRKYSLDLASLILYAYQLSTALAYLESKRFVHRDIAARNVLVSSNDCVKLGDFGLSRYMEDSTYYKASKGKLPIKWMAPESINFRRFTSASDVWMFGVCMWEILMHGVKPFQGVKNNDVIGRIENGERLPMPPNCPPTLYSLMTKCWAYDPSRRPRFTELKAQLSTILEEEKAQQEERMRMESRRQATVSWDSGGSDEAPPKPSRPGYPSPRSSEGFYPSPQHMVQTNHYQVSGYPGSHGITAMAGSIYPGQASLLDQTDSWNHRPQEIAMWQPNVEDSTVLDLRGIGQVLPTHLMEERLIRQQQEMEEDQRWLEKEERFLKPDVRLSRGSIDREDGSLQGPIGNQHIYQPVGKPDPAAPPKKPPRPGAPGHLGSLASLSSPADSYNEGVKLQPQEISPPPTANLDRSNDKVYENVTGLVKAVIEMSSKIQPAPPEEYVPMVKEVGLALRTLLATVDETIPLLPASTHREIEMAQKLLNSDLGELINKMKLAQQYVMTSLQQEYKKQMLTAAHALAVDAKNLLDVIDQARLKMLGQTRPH
Follistatin (Homo sapiens), sequence (P19883 whole entry, looked up): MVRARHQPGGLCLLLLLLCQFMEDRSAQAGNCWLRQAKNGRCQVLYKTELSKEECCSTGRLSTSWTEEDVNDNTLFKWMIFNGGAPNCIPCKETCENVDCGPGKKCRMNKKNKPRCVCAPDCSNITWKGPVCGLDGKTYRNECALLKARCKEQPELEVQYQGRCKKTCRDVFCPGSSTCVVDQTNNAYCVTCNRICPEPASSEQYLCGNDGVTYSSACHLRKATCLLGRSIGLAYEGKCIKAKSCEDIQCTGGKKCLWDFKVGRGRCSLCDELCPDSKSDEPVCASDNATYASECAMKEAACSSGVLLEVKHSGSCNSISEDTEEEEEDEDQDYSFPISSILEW
Concanavalin-A (Canavalia ensiformis), sequence (P02866 whole entry, looked up): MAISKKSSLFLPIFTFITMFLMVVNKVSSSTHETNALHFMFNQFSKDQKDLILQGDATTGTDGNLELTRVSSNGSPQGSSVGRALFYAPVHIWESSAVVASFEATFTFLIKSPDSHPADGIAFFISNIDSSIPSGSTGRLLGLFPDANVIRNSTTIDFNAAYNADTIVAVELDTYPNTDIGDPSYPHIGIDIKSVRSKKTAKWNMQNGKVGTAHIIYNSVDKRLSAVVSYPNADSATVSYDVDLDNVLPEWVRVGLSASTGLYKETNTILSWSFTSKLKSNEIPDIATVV
Albumin (Bos taurus), sequence (P02769 whole entry, looked up): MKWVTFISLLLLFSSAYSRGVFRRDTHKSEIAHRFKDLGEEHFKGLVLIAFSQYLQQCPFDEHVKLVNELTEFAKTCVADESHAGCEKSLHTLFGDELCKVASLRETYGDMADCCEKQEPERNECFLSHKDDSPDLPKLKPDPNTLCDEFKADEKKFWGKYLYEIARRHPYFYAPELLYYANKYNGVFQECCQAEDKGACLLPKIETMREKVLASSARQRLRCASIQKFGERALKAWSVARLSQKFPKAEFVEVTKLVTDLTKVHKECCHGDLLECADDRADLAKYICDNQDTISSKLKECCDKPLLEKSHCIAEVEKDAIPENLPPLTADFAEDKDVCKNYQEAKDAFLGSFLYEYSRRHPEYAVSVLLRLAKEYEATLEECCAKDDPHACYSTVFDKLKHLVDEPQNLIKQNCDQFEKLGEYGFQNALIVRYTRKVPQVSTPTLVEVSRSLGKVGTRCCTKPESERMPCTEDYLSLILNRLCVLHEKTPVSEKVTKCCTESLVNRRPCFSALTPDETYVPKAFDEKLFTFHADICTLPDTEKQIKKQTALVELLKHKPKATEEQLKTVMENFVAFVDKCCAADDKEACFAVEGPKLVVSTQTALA
Fibroblast growth factor 2 (Homo sapiens), sequence (P09038 whole entry, looked up): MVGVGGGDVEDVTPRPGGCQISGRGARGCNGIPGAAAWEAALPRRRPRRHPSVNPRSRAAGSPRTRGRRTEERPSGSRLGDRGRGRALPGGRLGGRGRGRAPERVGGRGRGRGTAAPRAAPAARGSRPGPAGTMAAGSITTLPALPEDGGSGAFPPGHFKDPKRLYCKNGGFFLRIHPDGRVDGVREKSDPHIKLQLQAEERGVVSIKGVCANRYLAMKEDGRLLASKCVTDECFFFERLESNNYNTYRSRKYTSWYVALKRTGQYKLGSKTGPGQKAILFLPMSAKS

With `O=C1NC(=O)C2C1C=CC(C(O)c1ccc(B(O)O)cc1)N2Nc1ccc(Cl)cc1Cl` (stereo not given), the composite z-score in test [1] was 0.0179; in test [3], 0.0864; in [4], 0.119; in test [5] it was 0.753; in test [6], 0.546; in test [7], -0.11. The composite z-score in test [8] was -0.597; in test [9], 0.0005; in [10], 0.423; in test [11], 0.207; in test [12] it was -0.213; in test [13], 0.265. The composite z-score in test [14] was 0.824; in test [15] it was 0.529; in test [16], -0.514; in test [18] it was -0.382; in test [19], 0.641. Further, the composite Z-score in test [2] was 0.168 (inactive). Besides, the z-score in test [17] is -0.711; in test [20], -0.63 (inactive).

Turning to `C=CCOC(=O)[C@H]1[C@@H]2C(=O)O[C@@H](c3ccccc3)[C@@H](c3ccccc3)N2[C@@H](c2ccc(OCCOC(=O)[C@@H]3C[C@@H]4C(=O)N[C@@H](CCCCNC(C)=O)C(=O)N4[C@@H]3c3cccc(OCCO)c3)cc2)[C@]12C(=O)Nc1ccccc12`, the composite z-score in test [1] was -0.623; in [3] it was 0.116; in [4] it was -0.0704; in test [5] it was 0.501; in test [6], 2.07; in test [7], 0.352. Besides, the composite z-score in test [8] was determined as 1.29; in test [9], 0.751; in [10], 1.2; in test [11], 2.81; in test [12] it was 1.19; in test [13] it was 0.838. Moreover, the composite z-score in test [14] is 0.276; in test [15] it was 1.25; in test [16], 1.53; in [18], 0.581; in test [19], -0.185. Also, the composite Z-score in test [2] is 1.36 (inactive). The z-score in test [17] was -0.0996; in [20], -0.878 (inactive).

For `C=C(/C(=C/C[C@@H](OC(C)=O)c1cccc(OCCO)c1)c1cnc2ccccc2c1)C(C)C`, the composite z-score in test [1] is 0.286; in test [3] it was -0.0787; in [4] it was -0.124; in test [5], 0.803; in test [6], 1.26; in [7] it was -0.149. Moreover, the composite z-score stood at 0.869 in test [8]; 1.38 in test [9]; 0.629 in [10]; 0.607 in test [11]; 0.472 in [12]; 0.138 in test [13]. The composite z-score in test [14] was -0.31; in test [15], 1.5; in test [16], 1.68; in [18] it was 1.55; in test [19], 1.07. In addition, in test [2], the composite Z-score was 0.19 (inactive). For the same compound, the z-score was 0.41 in test [17] and -0.614 (inactive) in test [20].

In the case of `CO[C@H]1O[C@H](CO)[C@@H](OC(=O)Nc2ccc3c(c2)OCO3)[C@H](OC(=O)Nc2ccccc2-c2ccccc2)[C@H]1OC(=O)Nc1ccccc1-c1ccccc1`, the composite z-score is 0.287 in test [1]; 0.214 in test [3]; 0.084 in test [4]; 0.687 in test [5]; 2.27 in [6]; 0.869 in [7]. Also, the composite z-score in [8] is 1.29; in test [9], -0.162; in [10], 1.03; in test [11] it was 1.73; in test [12], 1.26; in [13], 1.17. Moreover, the composite z-score is 0.435 in test [14]; 0.694 in test [15]; 0.819 in test [16]; -0.152 in test [18]; 0.331 in test [19]. The composite Z-score in [2] was 0.0432 (inactive). In addition, the values for the z-score in test [17] and in [20] were -0.559 and -1.22 (inactive), respectively.

Regarding `O=C1N(Cc2ccccc2)c2ccccc2C[C@@]12COC(c1ccc(OCCCO)cc1)=N2`, the composite z-score in test [1] was 0.809; in test [3], 0.251; in test [4], -0.0595; in test [5] it was 0.471; in [6], 2.51; in test [7], 0.756. The composite z-score in test [8] is 1.15; in test [9] it was -0.366; in test [10], 0.582; in test [11], 1.55; in test [12], 1.21; in [13], 0.75. Moreover, the composite z-score in test [14] is 0.785; in test [15], 1.3; in test [16], 0.326; in [18], -0.319; in test [19], 0.98. Besides, the composite Z-score in test [2] was -0.267 (inactive). The z-score is 0.0331 in [17] and -1.92 (inactive) in test [20].

(Values after PubChem BioAssay.)
